Screens from PubChem BioAssay.
Most compounds without a hit are left out; they make up all but 7.5% or so of the library.
ELG1 genotox: inducers of genotoxicity in HEK293T ELG1-luciferase cells; HEK293T ELG1-luciferase reporter, luminescence, 16 h; Potency, µM (series often up to 46 µM), usual class: activators; 1.3% of 330,000 active; further: nearly all actives have a fitted effect of over 60% in size
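HEK293T cells expressing luciferase-tagged ELG1 were exposed to compound or DMSO vehicle for 16 hr at 37 °C and 5% CO2. Luciferase activity was then measured with ONE-Glo after 30 min at room temperature.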
Rab9 promoter act: activates the Rab9 promoter; Huh7 Rab9 promoter-luciferase reporter, luminescence, 24 h; Potency, µM (top dose mostly 9.22 µM), hits mostly activators; 2.8% of 320,000 active; AID 485297; further: nearly all actives have a fitted effect of over 60% in size
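Huh7 cells stably carrying a Rab9 promoter-luciferase reporter, 1500 cells per well in OP-MEM I with 10% FBS, treated with compound 24 hours at 37C. Luciferase activity read by luminescence after 10 minutes with Amplite reagent.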
NPC1 prom act: activators of NPC1 promoter; Huh7 NPC1 promoter luciferase reporter, 24 h; Potency, µM (series often up to 9.22 µM), hits mostly activators; 2.4% of 320,000 active; further: nearly all actives have a fitted effect of over 60% in size
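Huh7 cells stably carrying NPC1 promoter–luciferase, plated in Opti-MEM with 10% FBS for 2 h, were exposed to compound in DMSO for 24 h at 37 °C; luciferase reagent was added for 10 min and luminescence read.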
Luc counter: counter-screen: inhibitors of Kinase-Glo firefly luciferase; Q27757; Kinase-Glo luciferase, ATP luminescence, 8 min; Potency, µM (doses to about 38.3 µM), most hits filed as inhibitors; 0.28% of 200,000 active; AID 1379; further: nearly all actives have a fitted effect of over 60% in size
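Substrate mix (final 50 mM imidazole pH 7.2, 50 mM KCl, 7 mM MgCl2, 10 uM ATP, 0.01% Tween 20, 0.05% BSA) plus pin-tool compound, then Kinase-Glo detection mix; 8 min ambient, luminescence read.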
FLuc counter: counter-screen for miR-21 project: firefly luciferase inhibitors or activators; P08659; purified FLuc, Km substrates, luminescence inhibition; Potency, µM (series often up to 57.5 µM), usual class: inhibitors; 6.9% of 360,000 active; AID 588342; further: nearly all actives have a fitted effect of over 55% in size
Target sequence (P08659 whole entry, looked up): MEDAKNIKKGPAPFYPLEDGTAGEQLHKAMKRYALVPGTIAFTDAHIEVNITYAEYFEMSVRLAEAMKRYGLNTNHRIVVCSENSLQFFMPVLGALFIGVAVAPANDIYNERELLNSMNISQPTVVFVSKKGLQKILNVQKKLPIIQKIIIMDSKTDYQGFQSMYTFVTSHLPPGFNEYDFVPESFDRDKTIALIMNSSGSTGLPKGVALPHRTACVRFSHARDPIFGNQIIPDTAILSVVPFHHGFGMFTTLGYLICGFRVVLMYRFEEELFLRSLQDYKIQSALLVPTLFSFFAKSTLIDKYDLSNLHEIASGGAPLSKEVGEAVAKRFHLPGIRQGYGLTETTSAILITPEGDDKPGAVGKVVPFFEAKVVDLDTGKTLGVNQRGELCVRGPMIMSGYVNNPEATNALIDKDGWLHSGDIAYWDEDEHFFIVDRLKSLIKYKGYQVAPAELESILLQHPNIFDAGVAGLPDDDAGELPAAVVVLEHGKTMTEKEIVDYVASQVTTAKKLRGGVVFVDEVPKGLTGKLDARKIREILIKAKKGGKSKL
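Biochemical qHTS of compounds, final roughly 60 µM downward over six points, against 10 nM purified firefly luciferase using Km concentrations of substrates (10 uM D-luciferin, 10 uM ATP) in Tris acetate pH 7.5 buffer; luminescence output.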
SMN2 splice up: increases expression of the SMN2 splice variant; Potency, µM (doses to about 46.1 µM), most hits filed as activators; HEK293 SMN2-luciferase splicing reporter, luminescence, 30-36 h; 2.8% of 210,000 active; further: nearly all actives have a fitted effect of over 55% in size
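HEK293 cells carry an SMN2 minigene-luciferase reporter in which exon 7 inclusion puts luciferase in frame. Cells were seeded at 2000 cells/well, attached for 10-12 hours, then exposed to compounds for 30-36 hours at 37C before ONE-Glo luminescence.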
Numbers stand for hits; n = inactive; u = inconclusive; x = no result shown; [ ] = dose if it differs, or a comment. The call rests on the fitted dose curve; in most records, active means well fitted curve in the direction sought with a large enough effect; inconclusive means small, poorly fitted or top-dose-only effect, or another doubt; inactive means no such curve, though single readings can be large; an effect the other way counts as inactive or inconclusive.

SMILES	ELG1 genotox	Rab9 promoter act	NPC1 prom act	Luc counter	FLuc counter	SMN2 splice up
COc1ccc(C(=O)Nc2ccc(NC(=O)c3cccs3)cc2)cc1OC	x	x	x	x	n	n
COc1ccc(-c2cc(C(=O)Oc3ccc([N+](=O)[O-])cc3)c3ccccc3n2)cc1	n	n	n	n	5.4µM	u
Cc1ccc(CNc2nc3ccccc3n2C)cc1	u	0.501µM	0.501µM	x	2.39µM	x
Cc1cc(C(=O)CSc2nnc(Nc3ccccc3F)s2)c(C)n1CC1CCCO1 (stereo not drawn)	n	n	n	n	15µM	n
CNC(=O)Cn1cc(S(=O)(=O)Cc2ccccc2F)c2ccccc21	x	x	x	x	n	x
Clc1ccc2nc(CSc3nnc4ccccn34)cn2c1	8.2µM	1µM	0.501µM	n	7.57µM	10µM
Cn1c(/C=N/Nc2nc3ccccc3[nH]2)nc2ccccc21	1.2µM	3.5µM	u	n	1.5µM	4µM
COc1ccc(C(=O)CCNc2ccc3c(c2)OCCO3)cc1	n	n	u	n	13µM	n
CCC1(C)N=C(c2ccc3c(c2)OCO3)CC(c2ccccc2O)N1 (stereo not drawn)	n	u	n	u	7.6µM	u
C=CCOc1ccc(/C=C2\SC(N)=NC2=O)cc1OC	u	n	n	x	11µM	x
COc1cccc(-c2nc(CS(=O)(=O)CC(=O)NCc3ccc(C)cc3)c(C)o2)c1	x	x	x	x	n	n
CC1=C(C(=O)Nc2cccc(C)c2C)C2(CCCCC2)OC1=O	x	x	x	x	n	n
Cc1ccc(CSc2nc3c(c(=O)[nH]2)C(c2cccc(F)c2F)CC(=O)N3)cc1 (stereo not drawn)	x	x	x	x	n	x
CCC(C)OC(=O)c1[nH]c2c(c1C)C(=O)CC(c1ccc(N(C)C)cc1)C2 (stereo not drawn)	u	3.2µM	u	n	11µM	n
Cc1ccc(-n2c(C)cc(C(=O)COC(=O)c3ccc[nH]c3=O)c2C)cc1	u	0.398µM	0.316µM	n	2.69µM	2.51µM
O=C(COc1ccccc1)NCCSCc1ccccc1Cl	n	n	n	n	26.9µM	x
Cc1ccc(-n2ncc(C(=O)NCc3cccs3)c2C2CCN(C(=O)OC(C)(C)C)CC2)cc1C	x	x	x	x	n	x
Cc1cccc(OCC(=O)Nc2cccc(-c3nnc(-c4ccccc4)o3)c2)c1C	n	n	u	n	n	10µM
Cc1nc2ccccc2c(=O)n1/N=C/c1ccccc1Cl	u	u	u	x	11µM	x
CC(=O)Nc1ccc(NC(=O)c2cc(-c3ccc(C)c(C)c3O)n[nH]2)cc1	n	n	n	x	5.4µM	x
COc1ccccc1-c1cc(C(=O)NC2CCCC2)no1	u	u	u	x	19µM	x
O=c1[nH]c(C2CC2)nc2sc3c(c12)CCCC3	n	n	n	n	n	n
O=[N+]([O-])c1ccc2nc(C(O)C(O)c3nc4ccc([N+](=O)[O-])cc4[nH]3)[nH]c2c1 (stereo not drawn)	n	n	n	x	n	x
CCCCOc1ccc(C(=O)NCCc2ccccc2)cc1	u	1.1µM	0.32µM	x	6µM	x
Cc1ccc(Cn2c(C)c3cnn(CC(=O)N4CCN(c5ccc(F)cc5)CC4)c(=O)c3c2C)cc1	x	x	x	x	u	n
SMILES	ELG1 genotox	Rab9 promoter act	NPC1 prom act	Luc counter	FLuc counter	SMN2 splice up
Cn1c(O)c(N=NC(=O)c2ccccc2O)c2ccccc21	7.3µM	u	3.5µM	n	3µM	x
O=C(Nc1cccc(F)c1)c1ccc(-c2ccccc2)s1	x	x	x	x	2.1µM	n
CCC(=O)Nc1ccc2nc(C3CC3)n(Cc3ccc(C(C)(C)C)cc3)c(=O)c2c1	1.64µM	u	0.316µM	x	1.51µM	x
Cc1ccc(C)c(C(=O)COC(=O)c2cccc(N3C(=O)c4c(C)nc5ccccc5c4C3=O)c2)c1	n	u	u	n	1.51µM	n
COc1ccccc1OCCn1c(-c2ccc(Br)cc2)nc2ccccc2c1=O	x	x	x	x	n	n
Cc1nc(Nc2ccccc2)c2nc(-c3ccccc3)n(CCN3CCOCC3)c2n1	x	x	x	n	x	n
CCOn1c(=O)c(-c2cc3ccccc3o2)[n+]([O-])c2ccccc21	u	2.82µM	3.55µM	n	u	15.8µM
COCCNC(=O)C1(CC(C)C)C=CCN1C(=O)c1ccccc1 (stereo not drawn)	x	x	x	n	x	n
CCOC(=O)Cn1nc(NC(=O)c2ccc(C(=O)OC)cc2)cc1C	n	n	u	x	10.7µM	x
O=C(O)CC(C(=O)O)N1C(=O)/C(=C/c2ccc(-c3nc4ccccc4s3)o2)SC1=S (stereo not drawn)	n	n	n	n	19µM	n
CCOC(=O)c1c(C)c(C(=O)Nc2ccc3c(c2)OCCO3)c(C)n1C	n	n	n	n	u	u
COc1ccc(-c2cc(C(=O)OCc3ccccn3)c3ccccc3n2)cc1	n	n	n	x	6.7µM	x
O=C(COc1ccccc1)Nc1ccc(-c2ccc(N3CCOCC3)nn2)cc1	u	2.2µM	u	x	u	x
O=C(/C=C/c1cccs1)Nc1ccc(S(=O)(=O)Nc2ncccn2)cc1	n	n	n	x	n	x
CCCC(=O)c1ccc(N2CCOCC2)c(F)c1	n	n	u	n	u	n
COc1ccc2oc(-c3cccc(NC(=O)c4ccc(C#N)cc4F)c3)nc2c1	x	x	x	x	n	n
CCc1ccc(NC(=O)CSc2nc(-c3ccccc3)c(C#N)c(=O)[nH]2)cc1	x	x	x	x	10.7µM	x
Cc1cccc(CNC(=O)CN2CC(C)Sc3ccccc32)c1 (stereo not drawn)	x	x	x	x	n	x
CCn1c(O)c(C=Nc2ccccc2)sc1=S	u	2.8µM	u	x	9.5µM	x
Cc1c(/C=N/n2cnnc2)c2ccccc2n1C	n	n	n	n	n	n
CSc1ncnc2c1cnn2-c1ccc(C)cc1C	n	u	n	n	u	n
COc1ccc(S(=O)(=O)NCc2ccc(C(=O)O)cc2)cc1	n	n	n	n	n	n
CN(CCCNC(=O)c1cc2c(=O)n(C)c3ccccc3c2s1)Cc1ccccc1	x	x	x	x	n	n
CCOc1cc(C2C(C(=O)Nc3ccccc3)=C(C)Nc3ncnn32)cc(Br)c1O (stereo not drawn)	x	x	x	x	n	x
COc1ccc2cc3cc(C(=O)N4CCN(C5CCCCC5)CC4)oc3nc2c1	n	n	n	x	n	x
SMILES	ELG1 genotox	Rab9 promoter act	NPC1 prom act	Luc counter	FLuc counter	SMN2 splice up
O=C(O)c1cccc(NC(=S)N/N=C/c2cccc(O)c2)c1	n	n	n	n	2.1µM	n
O=C1Nc2c(c(=O)[nH]c(=O)n2-c2ccccc2)C1(NS(=O)(=O)c1ccc(Cl)cc1)C(F)(F)F (stereo not drawn)	x	x	x	x	n	n
Cc1cc(C(=O)Nc2ccc3c(c2)OCCO3)c(C)o1	4.61µM	3.16µM	u	n	7.57µM	11.2µM
S=c1[nH]nc(-c2cc(-c3ccccc3)n[nH]2)n1/N=C/C=C/c1ccccc1	n	n	n	x	6.7µM	x
O=c1c(-c2cc3ccccc3o2)[n+]([O-])c2ccccc2n1OCc1ccccn1	u	u	u	n	12µM	u
Cc1ccc(C(=O)Nc2nnc(S(=O)(=O)N3CCc4ccccc43)s2)cc1	x	x	x	x	n	x
CCc1cccc(C)c1NC(=O)CN1C(=O)C2(SCC(=O)N2c2cccc(F)c2)c2ccccc21 (stereo not drawn)	x	x	x	x	n	x
O=C(N/N=C/c1ccccc1OCC(=O)N1CCCC1)C(=O)Nc1ccccc1F	n	n	n	8.91µM	9.53µM	n
CCCCC1=CC2=C(OC(C)=O)C(=O)C(C)(OC(=O)CCC(=O)OC)C(=O)C2=CO1 (stereo not drawn)	x	x	x	n	x	n
